Results on eleven compounds are retold here after PubChem BioAssay (NCI).

This is part of a sample that, as a whole, favours compounds with a hit. Of some 83,000 tested, about 20% had one in any assay.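 Testing used 96-well plates and a 48-hour single-concentration exposure. Example: -40 means 40% of the starting cells died.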 A number with no mark means an inactive call. Activity calls are given as the source filed them. Rule for the calls: active = growth percent below 10; inactive = the rest.

Common to all, as to assay: NCI-60 one-dose screen, 48 h (100 = growth as untreated, 0 = no growth, -100 = all killed)
Experiment [1] relates to OVCAR-8 ovarian. The conditions noted are these: 10 µM.
In experiment [2] the test system is OVCAR-5 ovarian. The conditions noted are these: 10 µM.
For experiment [3], the system named is OVCAR-4 ovarian. Particulars: 10 µM.
The test system of experiment [4] is SK-OV-3 ovarian. The conditions noted are these: 10 µM.
Experiment [5] deals with IGROV1 ovarian. The conditions noted are these: 10 µM.
The test system of experiment [6] is OVCAR-3 ovarian. Particulars: 10 µM.
For experiment [7], the system named is HS 578T breast. Particulars: 10 µM.
The subject of experiment [8] is NCI/ADR-RES ovarian. The conditions noted are these: 10 µM.
For experiment [9], the system named is T-47D breast. The conditions noted are these: 10 µM.
For experiment [10], the system named is BT-549 breast. Particulars: 10 µM.
Experiment [11] relates to MDA-MB-435 melanoma. The conditions noted are these: 10 µM.
Experiment [12] concerns SW-620 colon. Particulars: 10 µM.
In experiment [13] the test system is MCF7 breast. The conditions noted are these: 10 µM unless noted.
Experiment [14] deals with HCT-116 colon. The conditions noted are these: 10 µM.
The subject of experiment [15] is HCC-2998 colon. Particulars: 10 µM.
Experiment [16] concerns KM12 colon. Particulars: 10 µM.
The test system of experiment [17] is RPMI-8226 leukemia. Particulars: 10 µM.

Regarding `O=C(OCC(O)C1OC(c2ccccc2)OC(COC(=O)c2ccccc2)C1O)c1ccccc1` (centres undefined), the growth was 103% in experiment [1]; 105% in experiment [2]; 93.2% in experiment [3]; 108% in [4]; 103% in experiment [5]; 118% in experiment [6]. In addition, the growth was 116% in experiment [7]; 107% in [8]; 109% in experiment [9]; 110% in experiment [10]; 102% in experiment [11]; 109% in experiment [12]. The growth in [13] is 91.1%; in experiment [14], 109%; in experiment [15], 103%; in [16] it was 111%.
As for `S=c1sc2ccccc2n1CN1CCCCC1`, the growth in [1] is 99.6%; in experiment [2], 85%; in experiment [4], 94.5%; in experiment [5], 105%; in experiment [6] it was 93.3%; in experiment [7], 100%. In addition, the growth is 93.4% in experiment [8]; 100% in [9]; 90.3% in experiment [10]; 104% in experiment [11]; 90% in [12]; 115% in experiment [13]. Also, the growth in experiment [14] was 102%; in experiment [15] it was 116%; in experiment [16] it was 98.4%.
With `O=[N+]([O-])c1ccccc1S(=O)c1ccccc1[N+](=O)[O-]`, the growth in [17] was 84.5%; in [1], 99.9%; in experiment [2], 120%; in experiment [3] it was 67%; in experiment [4], 99.9%; in [6] it was 103%. Besides, the growth is 106% in experiment [7]; 91.5% in [8]; 73.1% in experiment [9]; 95.3% in experiment [10]; 72.2% in experiment [11]; 44.6% in [12]. In addition, the results for the growth in experiment [13], in experiment [14] and in experiment [16] were 95.2%, 51.8% and 88.1%, respectively.
For `Cc1ccc(/C=C2\SC(=S)N(c3ccc(F)cc3)C2=O)o1`, the growth in experiment [1] is 0% (active); in experiment [2], 102%; in experiment [3] it was 13.6%; in [4], 92.2%; in experiment [5], 90.7%; in experiment [6] it was 79.1%. Moreover, the growth is 73% in [8]; 112% in [10]; 77.4% in [11]; 93.3% in experiment [12]; 71.1% in experiment [13]; 64.5% in [14]. Further, the growth is 118% in experiment [15] and 78.2% in experiment [16].
Consider `CC1=CC(=O)c2ccccc2C1=O`, for which the growth in experiment [1] was 107%; in experiment [2] it was 105%; in experiment [3], 112%; in experiment [4], 108%; in experiment [5] it was 112%; in experiment [6], 113%. In addition, the growth is 103% in experiment [7]; 107% in experiment [8]; 98.7% in experiment [9]; 116% in [10]; 107% in experiment [11]; 106% in [12]. The growth in experiment [13] is 100%; in [14] it was 104%; in experiment [15], 108%; in [16], 104%.
As to `Cc1cc(/C=C/c2ccc3cc(N(C)C)ccc3[n+]2C)c(C)n1-c1ccccc1`, the growth is -30.2% (active) in experiment [17]; -60.4% (active) in experiment [1]; 10.4% in experiment [3]; -32.2% (active) in experiment [4]; 3.27% (active) in experiment [5]; -73.3% (active) in experiment [6]. The growth was 24.7% in [8]; -47.3% (active) in [9]; -52.2% (active) in [10]; -49.8% (active) in [11]; 7.4% (active) in experiment [12]; -11.6% (active) in experiment [13]. Besides, the results for the growth in experiment [14], in experiment [15] and in experiment [16] were -10.3% (active), 0.715% (active) and -62.1% (active), respectively.
With `CCOC(=O)C/C(C)=N\O`, the growth was 104% in experiment [17]; 109% in experiment [1]; 106% in experiment [2]; 103% in experiment [4]; 101% in experiment [5]; 99.9% in [6]. In addition, the growth in experiment [7] is 101%; in experiment [8], 96.6%; in [9] it was 98.3%; in experiment [10], 97.1%; in experiment [11], 107%; in [12], 101%. For the same compound, the growth in [13] was 101%; in experiment [14], 103%; in [15], 101%; in [16] it was 104%.
For the compound `CCc1nn(Cc2ccccc2)c2nc(C)c(CCc3ccccc3)c(Cl)c12`, the growth was 72% in experiment [17]; 95.1% in [2]; 86.2% in experiment [3]; 97.1% in experiment [4]; 109% in experiment [6]; 92.2% in [7]. The growth was 92% in experiment [8]; 59.2% in experiment [9]; 99.3% in experiment [10]; 92.4% in [11]; 99.2% in [12]; 82.7% in experiment [13]. For the same compound, the growth in experiment [14] is 81.2%; in experiment [15], 101%.
Turning to `CCOc1ccc(/C=N/N=C(N)N)cc1OCC`, the growth in [17] is 101%; in experiment [1] it was 106%; in experiment [2], 101%; in [4] it was 106%; in [5], 95.9%; in experiment [6], 107%. For the same compound, the growth is 109% in experiment [8]; 88.4% in experiment [9]; 99% in [11]; 82.3% in experiment [13]; 95.8% in [14]; 101% in [15]. Further, the growth in [16] was 108%.
As for `CC(C)(O)C#CC#CC(C)(C)O`, the growth in [17] is 92.1%; in [1], 99.2%; in [2], 97.8%; in experiment [3], 104%; in experiment [5], 102%; in experiment [7], 100%. Also, the growth was 96.9% in experiment [8]; 93.7% in experiment [10]; 103% in experiment [11]; 104% in [12]; 101% in [13]; 96.5% in experiment [14]. In addition, the growth in experiment [15] was 96.4%; in experiment [16], 108%.
Regarding `O=S(=O)(Cc1ccccc1)c1ccccc1`, the growth is 102% in experiment [1]; 106% in experiment [2]; 98.1% in [3]; 113% in experiment [4]; 114% in experiment [5]; 107% in [6]. The growth is 133% in experiment [7]; 117% in [8]; 110% in experiment [9]; 105% in [10]; 107% in experiment [11]; 115% in experiment [12]. In addition, the growth in [13] is 99.5%; in experiment [14], 103%; in experiment [15] it was 105%; in experiment [16] it was 110%.
